Data: PubChem BioAssay (NCI)
The panel holds about 79,000 compounds, 15% with a hit somewhere; the sample as a whole holds those more often. Unmarked numbers belong to inactive results. The source made the active and inactive calls. No stated cut-off is given here; in the data, active means growth inhibition above about 70%; inactive means the rest.

How the values were obtained:
[1] = NCI Yeast Anticancer Drug Screen. Data for the rad50 strain (AID 155);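 further: 0% = growth of vehicle-only cultures of the same strain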; conditions: S. cerevisiae rad50 strain growth inhibition, stronger effect = higher value
Outline: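 Relative growth inhibition (compound vs vehicle) was measured in yeast with a defined repair-gene alteration.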

[2] = NCI Yeast Anticancer Drug Screen. Data for the mec2-1 strain (AID 157); conditions: S. cerevisiae mec2-1 strain, stronger effect = higher value
Outline: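 Mutant yeast (mec2-1) grown with compound; growth inhibition relative to vehicle control reported.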

[3] = NCI Yeast Anticancer Drug Screen. Data for the sgs1 mgt1 strain (AID 161);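 further: 0% = growth of cultures given vehicle only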; conditions: S. cerevisiae sgs1 mgt1 strain, stronger effect = higher value
Outline: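 Percent growth inhibition was derived by comparing compound-exposed mutant yeast with vehicle-exposed cultures. The strain carries alterations in DNA damage repair.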

[4] = NCI Yeast Anticancer Drug Screen. Data for the bub3 strain (AID 167); conditions: S. cerevisiae bub3 mutant strain, stronger effect = higher value
Outline: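 Screening used yeast with an engineered genetic alteration affecting cell cycle control. Compound-exposed cultures were compared with vehicle cultures, and reduced growth was taken as inhibition.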

[5] = NCI Yeast Anticancer Drug Screen. Data for the mlh1 rad18 strain (AID 175); conditions: S. cerevisiae mlh1 rad18 strain growth inhibition, stronger effect = higher value
Outline: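 Genetically defined yeast (DNA repair-deficient) exposed to compounds; growth inhibition determined relative to vehicle.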

[6] = NCI Yeast Anticancer Drug Screen. Data for the cln2 rad14 strain (AID 165);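 further: 0% = growth equal to vehicle treated cultures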; conditions: S. cerevisiae cln2 rad14 strain, stronger effect = higher value
Outline: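 Readout is yeast growth inhibition versus vehicle-treated controls, using a strain with cln2 and rad14 alterations exposed to compound.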

[7] = at 5.0 µM (retest, dose inferred, filed as 0.5)
[8] = at 50.0 µM (retest, dose inferred, filed as 5.0)

Structure (SMILES) | growth inhibition [1, 7] | growth inhibition [1, 8] | growth inhibition ([1]; at 50.0 µM) | growth inhibition [2, 7] | growth inhibition [2, 8] | growth inhibition ([2]; at 50.0 µM) | growth inhibition [3, 7] | growth inhibition [3, 8] | growth inhibition ([3]; at 50.0 µM) | growth inhibition [4, 7] | growth inhibition [4, 8] | growth inhibition ([4]; at 50.0 µM) | growth inhibition [5, 7] | growth inhibition [5, 8] | growth inhibition ([5]; at 50.0 µM) | growth inhibition [6, 7] | growth inhibition [6, 8] | growth inhibition ([6]; at 50.0 µM)
O=C(CC(=O)c1ccccc1)c1ccccc1.O=C(CC(=O)c1ccccc1)c1ccccc1.O=C(CC(=O)c1ccccc1)c1ccccc1.[Al] | 2% | -3% | 19.7% | 5% | 4% | 86.4% (active) | 5% | 2% | 43.6% | 4% | 3% | 6.55% | 0% | 0% | 20.4% |  |  | 
CC(C)CCC(=O)OC1CCC2(C)C(=CCC3C2CCC2(C)C(O)CCC32)C1 (configuration not stated) | 16% | 23% | 42% | -2% | 5% | -1.95% | 5% | 27% | 36.4% | 2% | 15% | 3.95% | -2% | 43% | 72.6% (active) | 0% | 5% | 19.2%
CCC[CH2][Sn-]([CH2]CCC)([CH2]CCC)[O]c1cc(Cl)c(Cl)cc1Cl | 99% (active) | 96% (active) | 90% (active) | 100% (active) | 100% (active) | 93.2% (active) | 100% (active) | 100% (active) | 93.2% (active) | 100% (active) | 100% (active) | 91.8% (active) | 99% (active) | 94% (active) | 90.2% (active) |  |  | 
[N-]=[N+]=NS(=O)(=O)c1ccccc1S(=O)(=O)N=[N+]=[N-] | 13% | 99% (active) | 99.2% (active) | 8% | 100% (active) | 92.6% (active) | 9% | 99% (active) | 99.8% (active) |  |  |  | 18% | 99% (active) | 99.6% (active) | 67% | 99% (active) | 74.8% (active)
COc1ccc(Br)c(/C=C/[N+](=O)[O-])c1 | 23% | 90% (active) | 99.5% (active) | 11% | 96% (active) | 99.7% (active) | 16% | 82% (active) | 99.7% (active) | 5% | 92% (active) | 95.5% (active) | 6% | 96% (active) | 87.8% (active) | 0% | 65% | 11.7%
O=c1cccc(C2CC(CO)C3CCCCN3C2)[nH]1 (configuration not stated) | 1% | -1% | 69.3% | 1% | -2% | 91.8% (active) | 2% | 1% | 57.5% | 3% | 2% | 53.2% | -2% | -3% | -50.8% | -8% | -12% | 37.3%
[CH3][Sn]([CH3])([S]CCS(=O)(=O)O)[S]CCS(=O)(=O)O | 10% | 7% | 33.5% | 9% | 11% | 7.1% | -38% | -30% | -9.75% | -20% | -24% | -12.2% | 14% | 11% | -61.6% | -10% | -12% | -5.95%
O=C([CH-]C(=O)c1ccccc1)c1ccccc1.O=C([CH-]C(=O)c1ccccc1)c1ccccc1.[Nd+3].[OH-].[OH3+] | 34% | 34% | 92.2% (active) | 11% | 11% | 93.7% (active) | 38% | 38% | 94.2% (active) | 36% | 36% | 92.2% (active) | 30% | 30% | 89.8% (active) |  |  | 
C/C=C1/C(=O)O[C@]23C=C[C@@H]4C(C(=O)OC)=CO[C@H](O[C@@H]12)[C@@H]43 | 28% | 82% (active) | 91.9% (active) | 41% | 98% (active) | 93.8% (active) | 63% | 98% (active) | 93.6% (active) | 61% | 96% (active) | 92.5% (active) | 88% (active) | 98% (active) | 66% | 32% | 64% | 89.5% (active)
N#Cc1cc([N+](=O)[O-])c(Cl)c([N+](=O)[O-])c1Cl | 50% | 98% (active) | 92.6% (active) | 61% | 99% (active) | 93.2% (active) | 100% (active) | 98% (active) |  | 99% (active) | 96% (active) |  | 41% | 99% (active) | 92.1% (active) | 70% (active) | 97% (active) | 
CCC[CH2][Sn]([CH2]CCC)([CH2]CCC)[O]C(=O)C(OC)c1ccccc1 (configuration not stated) | 100% (active) | 100% (active) | 90.5% (active) | 100% (active) | 100% (active) | 91.3% (active) | 99% (active) | 99% (active) | 91% (active) | 99% (active) | 99% (active) | 88.7% (active) | 100% (active) | 100% (active) | 89.4% (active) |  |  | 
CN1CCN(c2ccc3nc(-c4ccc5nc(CCCc6ccc(N(CCCl)CCCl)cc6)[nH]c5c4)[nH]c3c2)CC1 | 98% (active) | 98% (active) | 90.5% (active) | 99% (active) | 99% (active) | 90.8% (active) | 100% (active) | 99% (active) | 92.2% (active) |  |  |  | 98% (active) | 98% (active) | 89.5% (active) | 97% (active) | 99% (active) | 91% (active)
Clc1cc[c]([Tl][c]2ccc(Cl)cc2)cc1 | 94% (active) | 98% (active) | 22.9% | 97% (active) | 100% (active) | 11.2% | 90% (active) | 99% (active) | 82.8% (active) | 95% (active) | 98% (active) | 89.7% (active) | 94% (active) | 98% (active) | -1.3% | 92% (active) | 97% (active) | 94.3% (active)
[Cl][Hg][c]1ccc(Cl)s1 | 99% (active) | 99% (active) | 99.2% (active) | 100% (active) | 99% (active) | 99.2% (active) | 100% (active) | 100% (active) | 99% (active) | 100% (active) | 100% (active) | 99.3% (active) | 99% (active) | 99% (active) | 98.6% (active) | 99% (active) | 99% (active) | 99% (active)
CC(C)(C)OOC(=O)/C=C\C(=O)OOC(C)(C)C | 1% | -1% | 5.05% | -2% | -1% | -15.1% | 0% | 0% | 8.55% |  |  |  | 1% | 0% | -12.7% | 1% | -8% | 75.3% (active)
CCC[CH2][Sn]1([CH2]CCC)[O]CC(CN2CCCCC2)[O]1 (configuration not stated) | 25% | 94% (active) | 82.7% (active) | 20% | 95% (active) | 85.4% (active) | 32% | 95% (active) | 82.8% (active) | 34% | 96% (active) | 88% (active) | 30% | 96% (active) | 87% (active) | 22% | 91% (active) | 78.5% (active)
O=[N+]([O-])c1ccc(NP(=S)(Nc2ccc([N+](=O)[O-])cc2)c2ccccc2)cc1 | 28% | 91% (active) | 93% (active) | 38% | 94% (active) | 95.6% (active) | 6% | 89% (active) | 91.5% (active) |  |  |  | 68% | 77% (active) | 94.3% (active) | 56% | 88% (active) | 90.8% (active)
COc1ccc(CC2C(=O)NC(C)C(=O)N(C)C3C(=O)N(C)C(Cc4ccc(O)c(c4)Oc4ccc(cc4)C3O)C(=O)NC(C)C(=O)NC(C)C(=O)N2C)cc1 (configuration not stated) (tested in a mixture with another compound) | 31% | 99% (active) | 83.2% (active) | 28% | 100% (active) | 78% (active) | 37% | 99% (active) | 86.3% (active) | 34% | 99% (active) | 83.3% (active) | 32% | 98% (active) | 69.3% | 41% | 98% (active) | 78.5% (active)
O=C([CH-]C(=O)c1ccccc1)c1ccccc1.O=C([CH-]C(=O)c1ccccc1)c1ccccc1.[La+3].[OH-].[OH3+] | 24% | 24% | 92% (active) | 23% | 23% | 93.5% (active) | 27% | 27% | 93.7% (active) | 37% | 37% | 91.2% (active) | 25% | 25% | 88.2% (active) |  |  | 
O=C([CH-]C(=O)c1ccccc1)c1ccccc1.O=C([CH-]C(=O)c1ccccc1)c1ccccc1.O=C([CH-]C(=O)c1ccccc1)c1ccccc1.[Cl-].[Hf+4] | 38% | 95% (active) | 88% (active) | 37% | 96% (active) | 90.2% (active) | 50% | 95% (active) | 91.8% (active) | 64% | 95% (active) | 90.8% (active) | 46% | 94% (active) | 87.9% (active) |  |  | 
